Rows were chosen to be rich in hits. Some 2.8% of all compounds tested hit in one or more screens of this group.
ATXN2 expr inh – inhibitors of ATXN2 expression. Potency, µM (doses to about 57 µM), without a hit: at the highest dose activity change, negative = inhibition, hits mostly inhibitors. 360,000 compounds, 0.72% hits. HEK-293 ATXN2-luciferase reporter, luminescence, 24 h; also: % is scaled to controls: 0 for no effect and ±100 for the full control effect; nearly all actives have a fitted effect of over 55% in size
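ATXN2-luciferase reporter cells (luciferase flanked by upstream and downstream ATXN2 gene portions) were treated 24 h at 37 °C with compounds at up to 57 uM. SteadyGlo luminescence gave expression; GF-AFC fluorescence gave viability.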
HepG2 tox-1 – HepG2 cytotoxicity, counter-screen for TGF-b inhibitors; 410,000 compounds, 0.76% hits; AID 588856; Potency, µM (doses to about 46.1 µM), without a hit: at the highest dose activity change, negative = cytotoxicity, actives largely listed as cytotoxic; HepG2 CAGA-GFP viability, ATP luminescence, 18 h
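HepG2 CAGA-GFP cells (1000/well, DMEM with 1% FBS) received compound, then TGF-beta at 500 pg/mL final, and were incubated 18 hours at 37 degrees C. Viability was read by CellTiter-Glo luminescence. Media-only wells were set as complete cell-killing and DMSO as no toxicity.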
ATXN viability – reduces viability in counter-screen for ATXN expression inhibitors. S2 cells (HEK-293 line with an ATXN2-luciferase reporter) viability, CellTiter-Fluor protease fluorescence, 24 h. Potency, µM (highest dose often 56.7 µM), actives largely listed as cytotoxic. 400,000 compounds, 0.49% hits; also: nearly all actives have a fitted effect of over 40% in size
HTT cytoprotect – protects HTT-Q103 PC12 cells, measured by ATP; PC12 HTT-Q103 induced, cytoprotection, ATP luminescence, 40 h; Potency, µM (series often up to 56.4 µM), inactives show cytoprotection (ATP increase), usual class: activators; 230,000 compounds, 0.14% hits; AID 1471; also: % of control where 0% means no effect; nearly all actives have a fitted effect of over 45% in size
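ATP quantification (ATPlite) reports survival of PC12 cells in which tebufenozide, 100 nM final, switches on Htt exon 1 with 103 glutamines linked to GFP; compounds are titrated.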
HttQ103 aggreg – mutant huntingtin aggregation inhibition; 220,000 compounds, 1.1% hits; Potency, µM (titrated, usually from 46.1 µM), without a hit: at the top dose activity change, negative = inhibition, hits mostly inhibitors; PC12 HttQ103-GFP aggregates, Acumen cytometry, 40 h; also: % is scaled to controls: 0 for no effect and ±100 for the full control effect; nearly all actives have a fitted effect of over 60% in size
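Ecdysone-promoter PC12 model expressing HTT exon 1 Q103 fused to GFP, induced by tebufenozide at 100 nM final. Compounds titrated; aggregates sized 1–25 µm scored on a 488 nm laser cytometer.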
TGFb SMAD3 inh – blocks TGF-b signaling. HepG2 CAGA-GFP TGF-b/SMAD3 reporter, GFP fluorescence, 18 h; TGF-beta stimulated, 500 pg/mL final. Potency, µM (doses to about 46.1 µM), for inactives: at the top dose activity, negative = inhibition, hits mostly inhibitors. 410,000 compounds, 1.2% hits. AID 588855; also: % is scaled to controls: 0 for no effect and ±100 for the full control effect; nearly all actives have a fitted effect of over 65% in size
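Inhibition was scored as loss of TGF-beta-induced (500 pg/mL final, 18 hours, 37 degrees C) GFP in HEPG2 cells carrying a CAGA-GFP reporter, in DMEM with 1% FBS. Well GFP was summed per cell; Activity was normalised to unstimulated and stimulated DMSO wells, then concentration-response fitting.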
TGFb CAGA inh – confirmation of TGF-b signaling inhibitors in HepG2 reporter cells. shares compounds with TGFb SMAD3 inh. HepG2 CAGA-GFP TGF-b reporter, GFP fluorescence, 18 h; cells stimulated with TGF-beta, 500 pg/mL. Potency, µM (doses to about 46.1 µM), without a hit: at the top dose activity, negative = inhibition, usual class: inhibitors. 1,600 compounds, 63% hits. AID 720534; also: % is scaled to controls: 0 for no effect and ±100 for the full control effect; nearly all actives have a fitted effect of over 65% in size
HepG2 tox-2 – toxic to HepG2 cells in TGF-b counterscreen | HepG2 CAGA-GFP viability, ATP luminescence, 18 h; cells stimulated with TGF-beta, 500 pg/mL | shares compounds with TGFb SMAD3 inh | Potency, µM (highest dose often 46.1 µM), inactives show at the top dose activity, negative = cytotoxicity, hits mostly inhibitors | 1,600 compounds, 27% hits; also: % is scaled to controls: 0 for no effect and ±100 for the full control effect; nearly all actives have a fitted effect of over 70% in size
TGFb CCL64 inh – orthogonal confirmation of TGF-b inhibitors in CCL64 cells; Potency, µM (titrated, usually from 46.1 µM), without a hit: at the highest dose activity, negative = inhibition, most hits filed as inhibitors; shares compounds with TGFb SMAD3 inh; 1,600 compounds, 41% hits; CCL64 CAGA-GFP reporter, TGF-b stimulated, GFP fluorescence, 18 h; also: nearly all actives have a fitted effect of over 65% in size
TGFb COP inh – TGF-b inhibition validated with COP promoter. AID 720537. 1,600 compounds, 3% hits. shares compounds with TGFb SMAD3 inh. Potency, µM (series often up to 46.1 µM), for the others: at the highest dose activity, negative = inhibition, hits mostly inhibitors. HepG2 COP-GFP TGF-b reporter, GFP fluorescence, 18 h; cells stimulated by added recombinant TGF-beta; also: nearly all actives have a fitted effect of over 70% in size
Active calls of the source: *; i = inactive; ? = inconclusive; · = no result shown; [ ] = another dose, or the depositor's remark. Calls follow the shape of the dose curve; as a rule, active = well fitted curve in the direction sought with a large enough effect; inconclusive = small, poorly fitted or top-dose-only effect, or another doubt; inactive = no such curve, though single readings can be large; an effect the other way counts as inactive or inconclusive. Potency is read from the fitted curve at half-maximal effect.

SMILES	ATXN2 expr inh	HepG2 tox-1	ATXN viability	HTT cytoprotect	HttQ103 aggreg	TGFb SMAD3 inh	TGFb CAGA inh	HepG2 tox-2	TGFb CCL64 inh	TGFb COP inh
CC(C)c1ccc(NC(=O)CSc2nnc(-c3ccccc3)n2C)cc1	·	10%	·	·	·	8%	·	·	·	·
C[C@H]1O[C@H](O[C@H]2[C@H](O)[C@@H](O)[C@@H](O[C@H]3[C@H](O)[C@@H](O)[C@H](O)O[C@@H]3CO)O[C@@H]2CO)[C@H](O)[C@@H](O)[C@@H]1N[C@H]1C=C(CO)[C@@H](O)[C@H](O)[C@H]1O	2%	·	i	·	·	·	·	·	·	·
Cc1ccc(/C=C2\CCOC2=O)cc1	17%	3%	i	1%[10 µM]	14%[9.22 µM]	-3%	·	·	·	·
CCCCCc1c(-c2ccccc2OC)ncn1CCc1ccccc1OC	-35%	·	·	·	·	·	·	·	·	·
CCn1c(CCCOc2ccc(Cl)cc2Cl)nnc1SCC(=O)Nc1cc(F)ccc1C	1%	4%	i	3%[10 µM]	-6%	13µM*	13µM*	?	-16%	-9%
C=CC[C@H](CC(=O)N(CCO)Cc1ccccc1)C(=O)N[C@H](COC(=O)[C@H](CC=C)CC(=O)OC(C)(C)C)Cc1c[nH]c2ccccc12	?	4%	22µM*	·	·	?	·	·	·	·
CN(Cc1ccccc1)Cc1nc2c(c(=O)n(C)c(=O)n2C)n1CCc1ccccc1	-8%	-3%	i	-7%[0.074 µM]	·	-14%	·	·	·	·
CC(=Cc1ccccc1)C=C1SC(=S)N(CC(=O)O)C1=O	41%	·	·	·	·	·	·	·	·	·
CCN(Cc1ccncc1)Cc1ccc2c(c1)CN(C(=O)c1ccccc1)CCO2	·	·	i	·	·	·	·	·	·	·
Cc1cc(NC(=O)c2cc(-c3ccccc3C)nc3ccccc23)no1	3%	1%	i	·	?	-3%	·	·	·	·
Nc1ccn([C@H]2O[C@H](CO)[C@@H]3[O][Sn]([c]4ccccc4)([c]4ccccc4)[O][C@H]32)c(=O)n1	·	·	·	-58%[10 µM]	·	·	·	·	·	·
CCOc1ccc(CN2CCOc3ccc(C(O)c4cccnc4)cc3C2)cc1 (stereo unspecified)	·	·	i	·	·	·	·	·	·	·
CCOC(=O)C1=C[C@@H](C(C)(C)C)N(S(=O)(=O)c2ccc(OC)cc2)[C@H]1c1ccccc1	-9%	-20%	i	·	·	11µM*	9.2µM*	-29%	-29%	-3%
Cc1c([N+](=O)[O-])cnc2ccccc12	·	-66%	·	·	·	-23%	·	·	·	·
O=C(CCn1cnc2ccccc2c1=O)NCc1ccccc1Cl	7%	6%	i	·	·	-5%	·	·	·	·
O=C(CNC(=O)c1ccncc1)N/N=C/c1cc(Br)ccc1O	?	-1%	?	-41%[10 µM]	?	?	·	·	·	·
CC(C)(O)CC[C@@H](O)[C@](C)(O)[C@H]1CC[C@@]2(O)C3=CC(=O)[C@@H]4C[C@@H](O)[C@@H](O)C[C@]4(C)[C@@H]3CC[C@]12C	-13%	·	·	·	·	·	·	·	·	·
Cc1ccc(S(=O)(=O)Nc2ccc3c(c2)C(=O)N([C@H](C)CO)C[C@H](C)[C@@H](CN(C)Cc2ccc(-c4ccccc4)cc2)O3)cc1	0%	-16%	?	·	·	10µM*	9.2µM*	?	21µM*	61%
O=S(=O)(Nc1cc(Cl)ccc1-n1cncn1)c1cc(Br)ccc1Br	?	-42%	?	·	·	10µM*	21µM*	?	21µM*	41%
O=C(NCc1ccco1)c1cc([N+](=O)[O-])ccc1N1CCCCC1	-8%	0%	?	-16%[10 µM]	8%	5%	·	·	·	·
CC(C)C[C@H]1CNC(=S)N1CC1CCCN1C[C@H](Cc1ccccc1)N1C[C@H](Cc2ccc(O)cc2)N(CC2CCCCC2)C1=S (stereo partly specified)	-17%	-7%	i	·	·	8.9µM*	6.5µM*	-20%	21µM*	29%
Cc1cc(C)nc(/N=C(\N)Nc2ccc(CC(=O)OC(C)C)cc2)n1	-20%	-25%	i	·	·	10µM*	?	-29%	?	14%
COc1cc(-c2noc(C)c2/C=C/c2cccc([N+](=O)[O-])c2)cc(OC)c1OC	?	-19%	?	·	·	13µM*	?	-27%	?	-11%
COC1CC2CCC(C)[C@](O)(O2)C(=O)C(=O)N2CCCCC2C(=O)OC(C(C)CC2CCC(O)C(OC)C2)CC(=O)C(C)/C=C(/C)C(O)C(OC)C(=O)C(C)CC(C)C=CC=C/C=C\1C (stereo partly specified)	·	·	·	-35%	-2%	·	·	·	·	·
CC(C)C[C@H]1CNC(=S)N1C[C@H]1CCCN1C[C@H](CC(C)C)N1C[C@H](Cc2ccc(O)cc2)N(CC2CCCCCC2)C1=S	?	11µM*	22µM*	·	·	6.3µM*	?	?	?	91%
O=C1C[C@H](c2ccccc2)[C@@H](c2ccc(Br)cc2)O1	·	·	·	-8%[10 µM]	·	·	·	·	·	·
O=C(/C=C/c1ccc(O)c(O)c1)c1ccccc1O	85%	-29%	?	-40%[10 µM]	-8%[9.22 µM]	-26%	·	·	·	·
CN(C)c1ccc(NC2=C(Cl)C(=O)c3ccccc3C2=O)cc1	?	5.6µM*	·	-23%[10 µM]	14µM*	5.6µM*	5.2µM*	12µM*	13µM*	?
Cc1ccc(C(=O)C2CCN(CC(=O)Nc3nc(C)cs3)CC2)cc1	-15%	-1%	i	-27%	?	?	18µM*	-13%	5%	0%
O=C(C[C@H]1C/C=C\CC[C@H](Cc2ccc(F)cc2)C(=O)O[C@@H](c2ccccc2)CNC1=O)N[C@@H](CO)Cc1ccccc1	?	-114%	?	·	·	7.1µM*	?	?	13µM*	25%

Screening results as filed in PubChem.
